Source: PubChem BioAssay AID602438 (Sanford-Burnham Center for Chemical Genomics, 2012)
Out of some 360,000 compounds screened, about 3,100 (0.86%) were called active. The sample holds actives, similar compounds and a random draw of the others, so the mix is not that of the screen. Unmarked numbers belong to inactive results.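 How the source made its calls: active means inhibition or corrected inhibition above about 18%, plus a signal ratio from 0.5 to 1.5 (limit read from the data, passing the limit was not always enough); inactive means the rest.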

Each molecule was assayed against Neuropilin-1 (Homo sapiens) (UniProt O14786) (assay: NRP-1/CendR peptide interaction modulators – biochemical, fluorescence polarization, uHTS, primary screen (AID 602438)). Conditions: FAM-RPARPAR peptide binding to NRP-1, fluorescence polarization; at 25 µM; stronger effect = higher value.
Neuropilin-1 (Homo sapiens), sequence (O14786 whole entry, looked up): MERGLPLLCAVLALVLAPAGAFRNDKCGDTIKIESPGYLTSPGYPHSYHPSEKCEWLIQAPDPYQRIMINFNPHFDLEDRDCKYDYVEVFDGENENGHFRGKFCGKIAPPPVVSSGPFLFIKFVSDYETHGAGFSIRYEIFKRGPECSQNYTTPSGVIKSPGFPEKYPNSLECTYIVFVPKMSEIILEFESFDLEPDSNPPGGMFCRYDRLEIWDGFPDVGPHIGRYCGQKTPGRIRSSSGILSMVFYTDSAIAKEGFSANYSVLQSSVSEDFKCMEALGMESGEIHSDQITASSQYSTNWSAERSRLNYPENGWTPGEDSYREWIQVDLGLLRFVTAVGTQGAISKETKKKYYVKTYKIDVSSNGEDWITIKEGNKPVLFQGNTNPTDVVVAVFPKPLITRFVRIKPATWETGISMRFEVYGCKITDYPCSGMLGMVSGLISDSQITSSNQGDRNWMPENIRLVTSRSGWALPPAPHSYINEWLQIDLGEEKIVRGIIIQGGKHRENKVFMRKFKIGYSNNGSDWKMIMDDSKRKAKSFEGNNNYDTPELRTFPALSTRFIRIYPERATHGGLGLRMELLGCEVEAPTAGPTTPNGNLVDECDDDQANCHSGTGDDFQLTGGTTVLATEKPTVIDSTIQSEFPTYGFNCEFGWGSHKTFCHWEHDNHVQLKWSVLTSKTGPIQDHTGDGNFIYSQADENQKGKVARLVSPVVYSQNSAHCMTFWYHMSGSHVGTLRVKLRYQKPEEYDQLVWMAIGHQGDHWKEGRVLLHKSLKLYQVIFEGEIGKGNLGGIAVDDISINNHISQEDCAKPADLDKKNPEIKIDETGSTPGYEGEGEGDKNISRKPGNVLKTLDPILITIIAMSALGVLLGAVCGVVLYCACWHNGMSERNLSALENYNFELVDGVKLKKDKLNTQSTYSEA

Row | SMILES | inhibition
1 | O=C(CN(C(=O)c1csnn1)c1ccc(Br)cc1)NC1CCCC1 | 3.2%
2 | CC(C)COC(=O)C1C2C=CC3(CN(C(C)c4ccc(Br)cc4)C(=O)C13)O2 (stereo unspecified) | 27.4% (active)
3 | CCc1nnc(NC(=O)c2ccc(S(=O)(=O)NC3CCCCC3)cc2)s1 | -10.5%
4 | CCOC(=O)c1cc(NC(=O)c2ccc(Cl)cc2)c(=O)oc1-c1ccccc1 | 24.4% (active)
5 | COc1ccc(CN2C3CCCC2CC(NC(=O)c2cccc(F)c2)C3)cc1 (stereo unspecified) | -2.7%
6 | Cc1ccc(CC2CC(=O)N(c3nc(C)cc(C)n3)C2=O)cc1 (stereo unspecified) | 13.2%
7 | COC(=O)CCCC1=CC2=C(c3ccccc3)C(=O)C(C)(OC(=O)C3CCCC3)C(=O)C2=CN1c1ccc(OC)cc1 (stereo unspecified) | -6.8%
8 | COc1ccccc1NC(=O)CCCc1c[nH]c2ccccc12 | 65.3% (active)
9 | O=C(Nc1ccccc1C(=O)NCC1CCCO1)c1ccccc1F (stereo unspecified) | 20.7%
10 | COc1ccc(S(=O)(=O)NC(C)C(=O)NCc2ccncc2)cc1Cl (stereo unspecified) | 22.5% (active)
11 | CCOCCCn1c(SCC(=O)Nc2cc(OC)ccc2OC)nc2ccccc2c1=O | 6.3%
12 | O=C(COC(=O)c1cccnc1Cl)NC12CC3CC(CC(C3)C1)C2 | 8%
13 | CCCc1cc(=O)oc2c(C)c(OC(C)C(=O)NCC(O)c3ccccc3)ccc12 (stereo unspecified) | 22.4% (active)
14 | C=CCOc1nc2c(c(=O)n(C)c(=O)n2C)n1Cc1ccc(Cl)cc1Cl | 7.1%
15 | O=C(Nc1ccc(Cl)cc1)Nc1ccc(Oc2cccnc2)nc1 | 3.4%
16 | CC(=O)N1CCC(C(=O)OCc2ccc(Cl)cc2)(c2ccccc2)CC1 | -3%
17 | CN1c2ccc(C=O)c3c(C=O)ccc(c23)N(C)C1(C)C | 56.9% (active)
18 | Cc1cc(Cl)ccc1C(=O)C1CCCN(C(=O)c2nonc2C)C1 (stereo unspecified) | -2.6%
19 | Cc1cc(C)c(S(=O)(=O)N2CCCC2CNC(=O)c2ccc3c(c2)OCO3)c(C)c1 (stereo unspecified) | -6.7%
20 | CNS(=O)(=O)c1cccc(C(=O)NC2CCCc3ccccc32)c1 (stereo unspecified) | -7.1%
21 | Cc1ccc2c(c1)-c1c(ssc1=S)C(C)(C)N2C(=O)CN1C(=O)c2ccccc2C1=O | -1.5%
22 | COc1ccc(CNC(=O)[C@@H]2CC=C[C@@H]3CCN(C4CC4)C(=O)[C@@H]32)cc1 | 25.5% (active)
23 | CC(C)(C)c1cc(=O)n2c(nc3ccccc32)[nH]1 | 3.4%
24 | CC1(C)C/C(=C(/C#N)C(N)=O)CCO1 | 51% (active)

Row | SMILES | inhibition
25 | CCOC(=O)c1ccn(S(=O)(=O)c2ccc(C)cc2)c1-c1ccccc1 | -9.6%
26 | Cc1nc(C(F)(F)F)ccc1C(=O)N1CCC1(C)C(=O)NS(=O)(=O)c1ccccc1Cl (stereo unspecified) | 13.8%
27 | O=C1CCN(CCCc2ccccc2)CCN1CCO | 5.5%
28 | COc1cc([N+](=O)[O-])ccc1NC(=S)N1CCN(c2ccccn2)CC1 | 32.1% (active)
29 | O=C(O)C1CCCN1C1=NS(=O)(=O)c2ccccc21 (stereo unspecified) | 9.6%
30 | CCOc1cnc(C(=O)NNC(=O)c2ccccc2Br)o1 | 6.1%
31 | C=CCOc1ccc(C2/C(=C(\O)c3c(C)[nH]c(C(=O)OC)c3C)C(=O)C(=O)N2CCN(C)C)cc1 (stereo unspecified) | 29.5% (active)
32 | O=C(CSc1ccc(-c2ccc(-n3cccn3)cc2)nn1)Nc1ccc([N+](=O)[O-])cc1 | 15.2%
33 | CC(=O)c1c(N)n(C)c(=O)n(C)c1=O | 5.8%
34 | CC(=O)N1c2ccc(S(=O)(=O)N3CCC(C(=O)NCc4ccc(F)cc4)CC3)cc2CC1C (stereo unspecified) | -3.5%
35 | COCCNC(=O)C1C(=O)Nc2ccccc2C(=O)N1c1ccc2c(c1)OCCO2 (stereo unspecified) | -11.4%
36 | CCOc1ccc(S(=O)(=O)NCCC(=O)NCC(C)(C)N2CCOCC2)cc1 | -3.6%
37 | COc1ccc(COC(=O)c2ccc(Cl)c(S(=O)(=O)N3CCOCC3)c2)cc1F | -7.6%
38 | CC(=O)OCc1cc(=O)n(C)c(=O)n1C | 14.5%
39 | CN1CCN(c2cc3c(cc2F)c(=O)c(C(=O)O)cn3CCF)CC1 | 11.3%
40 | O=C1CC2(CCCCC2)Oc2ccc(OCC(=O)N3CCOCC3)cc21 | 0.6%
41 | Cn1c(NN)nc2sc3c(c2c1=O)CCC3 | 17.4% (active)
42 | COc1cc(/C=C/C(=O)OCC(=O)Nc2cccc(Oc3ccccc3)c2)ccc1O | -3.6%
43 | Cc1ccccc1NC(=O)CSc1ccc2nnc(-c3ccccn3)n2n1 | 8.8%
44 | CC1(C)CC(=O)CC2(C1)NCC(c1ccccc1Cl)c1c2[nH]c2ccccc12 (stereo unspecified) | -3.3%
45 | CCc1ccc(Nc2n[n+](-c3ccccc3)c(-c3cccc(Cl)c3Cl)s2)cc1 | 7.2%
46 | Cc1cccc(N(C(=O)c2ccc(CN3CCOCC3)o2)C(C(=O)NC2CCCCC2)c2ccc(F)cc2)c1 (stereo unspecified) | -7.1%
47 | S=c1[nH]nc(Nc2ccccc2)s1 | 0.6%
48 | OC(CNC1CCCC1)COc1ccc(F)cc1 (stereo unspecified) | -0.8%

Row | SMILES | inhibition
49 | COc1ccc(C)cc1N(CC(=O)NC(C)c1ccccc1)S(C)(=O)=O (stereo unspecified) | 3.7%
50 | CCCCn1nnnc1C(c1ccccc1)N1CCN(c2ccccc2OC)CC1 (stereo unspecified) | -6.7%
51 | N#CCCN(CCC#N)c1nnc(-c2ccccc2)s1 | 0.8%
52 | COc1ccc2c(c1)C(NS(=O)(=O)OCC(Cl)(Cl)Cl)CCC2 (stereo unspecified) | 20.7% (active)
53 | Cc1cccc(C)c1NC(=O)COC(=O)c1ccccc1O | 6.8%
54 | COc1ccc(N2CCN(C(=O)[C@@H](NC(=O)c3cc(OC)cc(OC)c3)C(C)C)CC2)cc1 | 4%
55 | COc1ccccc1N(CC(=O)N1CCCCC1)S(=O)(=O)c1ccccc1 | -3.8%
56 | O=C(CCNC(=O)C1CCN(S(=O)(=O)c2ccccc2)CC1)NC1CC1 | -0.4%
57 | CCOC(=O)N1CCN(C(=O)Cc2ccc(-n3c(=S)[nH]c4ccccc4c3=O)cc2)CC1 | 2.6%
58 | CC(C)(C)C(=O)c1cnc(Nc2ccccc2)s1 | 37.4% (active)
59 | C=CCn1nc(-c2ccccc2)c2c(C)onc2c1=O | -1.4%
60 | CCc1ccnc(NC(=O)Nc2ccc(OCc3ccccc3)cc2)c1 | 2.7%
61 | Nc1c(C(=O)c2cccs2)sc2nsc(SCCN3CCCCC3)c12 | 131%
62 | CCOC(=O)c1cc2cc(C)ccc2[nH]1 | 1.1%
63 | Cc1ccc(S(=O)(=O)N2CCC(=O)N([C@H](COCc3ccccc3)C(C)C)CC2)cc1 | -3.6%
64 | Cc1ccc(-c2ccc(C3=CC(=O)CC(C)(C)C3=O)cc2)cc1 | 4.5%
65 | CCc1[nH]nc(C(=O)N2CCCC(CNS(=O)(=O)c3cccs3)C2)c1C (stereo unspecified) | 3.8%
66 | COc1cccc(-c2ccc3c(c2)N(Cc2ccccc2OC)C(=O)C(C)S3)c1 (stereo unspecified) | 21.5% (active)
67 | Nc1cccc(OCCCCCOc2cccc(N)c2)c1 | 7%
68 | Cc1ccc(CN2CCCOCCS2(=O)=O)cc1 | 4%
69 | COc1ccc(Cn2c(=O)sc3ccccc32)cc1OC | -6.5%
70 | Cc1ccc(C(=O)Nc2ccccc2-c2ccccc2)cc1S(=O)(=O)Nc1ccccc1 | 29.8% (active)
71 | O=C(N/N=C/c1ccc(Br)o1)c1cncc(Br)c1 | 2.7%
72 | O=C(CSc1nnc(-c2cccnc2)n1Cc1ccco1)c1ccc(Cl)c(Cl)c1 | -25.2%

Row | SMILES | inhibition
73 | CC1=C(C(N)=O)C(c2ccc(F)cc2)n2nc(CCCO)nc2N1 (stereo unspecified) | 6.8%
74 | CCN(CC)CCN1C(=O)C2C(C(=O)Nc3ccc(Br)cc3)C3C=CC2(O3)C1C(=O)NC1CCCCC1 (stereo unspecified) | 10%
75 | O=C(/C=N/O)Nc1ccccc1 | 3.7%
76 | CC(=O)/C(=N\Nc1ccc(Cl)cc1Cl)Sc1cccc2cccnc12 | 61.1% (active)
77 | CC(C)Cn1cnc2c(SCc3ccc(Cl)cc3)nc(N)nc21 | 20.8% (active)
78 | COCCCNC(=O)c1ccc2c(c1)ncn2-c1ccccc1OC | -5.2%
79 | COCCCNC(=O)c1c(F)c(F)c(F)c(F)c1F | 8.4%
80 | CC(=O)Nc1ccc(NC(=O)COc2ccccc2C(=O)Nc2cccc(Cl)c2Cl)cc1 | 4.5%
81 | COc1ccc(Cl)cc1NC(=O)NC(C)C(C)(C)C (stereo unspecified) | -1.8%
82 | CCOC(=O)N1CCN(Cc2nc3c(c(=O)n(C)c(=O)n3C)n2Cc2ccccc2)CC1 | -7.4%
83 | CC1=NN(C(=O)c2ccccc2Br)C(O)(c2cccnc2)C1 (stereo unspecified) | -1.7%
84 | COc1cccc(-n2cc3c(c2-c2ccccc2)c(=O)n(C)c(=O)n3C)c1 | -0.7%
85 | COc1ccc(OCC(=O)OCCN(C)C)cc1 | 1.6%
86 | O=S(=O)(c1ccccc1)c1nc(-c2ccccc2)oc1NCCCN1CCOCC1 | 28.7% (active)
87 | CCc1oc(-c2ccc(OC)cc2)c(C(=O)OCCCCCO)c1C(C)OCCO (stereo unspecified) | 23% (active)
88 | CC(OC(=O)c1cccc(S(=O)(=O)N2CCOCC2)c1)C(=O)NCC1CCCCC1 (stereo unspecified) | 8.2%
89 | CCOC(=O)[C@]12CCC=C1N(Cc1ccccc1)C(=O)[C@H](CC(=O)N1CCCC1)C2 | -23.1%
90 | O=C(CP(=O)(c1ccccc1)c1ccccc1)N1CCOCC1 | 12.2%
91 | Cn1cccc1C1(C(F)(F)F)NCCNC1=O (stereo unspecified) | -1.4%
92 | CSc1nnnn1-c1c(C)cc(C)cc1C | 9.3%
93 | Cc1ccc(S(=O)(=O)N2CCN(S(=O)(=O)N3CCOCC3)CC2)cc1 | 0%
94 | O=C(O)c1ccc(NC(=O)c2ccc(COc3ccc(Cl)cc3)o2)cc1 | -6.7%
95 | COc1ccc(Cl)cc1-c1cc(C(=O)Nc2cc(OC)c(OC)c(OC)c2)[nH]n1 | 5.6%
96 | O=C(O)C(c1ccccc1)C1(O)CCCCC1 (stereo unspecified) | -0.6%
